ChEMBL document CHEMBL4513146, “CO-ADD screening of Karazin Kharkiv National University (Ukraine) compounds”
Entries with a potency or affinity are not part of this list.

What was measured:
[1] = test system: Staphylococcus aureus; settings: Concentration 32 ug.mL-1;; ASSAY_TEST Inhibition of Bacterial Growth; detection method Absorption (OD600); MEDIA CAMHB; plate type 384well; NBS; CORNING #3640; time 18 hr
[2] = test system: Escherichia coli; settings: Concentration 32 ug.mL-1;; ASSAY_TEST Inhibition of Bacterial Growth; detection method Absorption (OD600); MEDIA CAMHB; plate type 384well; NBS; CORNING #3640; time 18 hr

| Compound | Inhibition [1] | Inhibition [2] |
| --- | --- | --- |
| CCOC(=O)c1ccc(NC(=O)Cn2nc3c(Oc4ccccc4)nccn3c2=O)cc1 | -0.24% | -4.26% |
| COc1ccc(-n2ccn3c(-c4cccc([N+](=O)[O-])c4)nnc3c2=O)cc1 | 3.65% | -6.72% |
| O=C(Cn1nc2c(Oc3ccccc3)nccn2c1=O)Nc1ccc2c(c1)OCO2 | 2.59% | -7.1% |
| Cc1cc(C)cc(Nc2nc(C)cc3nn(CC(=O)Nc4ccc(Cl)cc4)c(=O)n23)c1 | -9.56% | 0.58% |
| Cc1ccc(NC(=O)CSc2nnc3ccc(C(=O)Nc4cccc(F)c4)cn23)cc1F | 14.43% | 0.35% |
| Cc1ccc(NC(=O)CSc2nnc3ccc(C(=O)Nc4cccc(F)c4)cn23)c(C)c1 | 12.19% | -1.6% |
| CC(C)c1nnc2c(=O)n(CC(=O)Nc3ccc(Br)cc3F)c3ccccc3n12 | 7.11% | 1.53% |
| Cc1cccc(NC(=O)CSc2nnc3c(=O)n(-c4ccccc4)ccn23)c1 | 7.18% | -6.81% |
| COc1ccc(-c2cc3c4nn(CC(=O)Nc5ccc(F)cc5)c(=O)n4ccn3n2)cc1 | -1.37% | -7.82% |
| CSc1cccc(NC(=O)Cn2nc3c4c5c(sc4ncn3c2=O)CCCC5)c1 | -8.02% | -9.58% |
| CCCCn1c(=O)c2sccc2n2c(=O)n(CC(=O)NC(C)C)nc12 | 6.34% | -3.44% |
| Cc1cc(C)cc(Nc2nc(C)cc3nn(CC(=O)Nc4ccc(F)cc4F)c(=O)n23)c1 | 11.96% | -0.48% |
